ERK EGF block: qHTS Assay for Inhibitors of the ERK Signaling Pathway using a Homogeneous Screening Assay; Stimulation with EGF; 0.41% of 130,000 active; HEK293-V1b, EGF-stimulated phospho-ERK AlphaScreen; AID 1454, 2008; Potency, µM (highest dose often 11.5 µM), without a hit: at the top dose activity change, negative = inhibition, hits mostly inhibitors; active means well fitted inhibition curve with a large enough effect;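 further: plate controls were stimulated vehicle wells for no effect and unstimulated vehicle basal for full effect; nearly all actives have a fitted effect of over 55% in size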
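Readout: AlphaScreen signal for phosphorylated ERK in lysed HEK293 cells stably expressing V1b. Stimulus 25 nM EGF, 5 min, following 30 min compound exposure. Data scaled to DMSO basal and full EGF activation.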
An asterisk follows results filed as active; ! = not confirmed by another sample; [ ] = dose if it differs, or a comment. The sample as a whole holds a higher share of hits than the screen did. Potency means the concentration at half of the fitted maximal effect.

Results for NC(=O)CC[C@@H]1NC(=O)[C@H](Cc2ccccc2)NC(=O)[C@H](Cc2ccc(O)cc2)NC(=O)[C@@H](N)CSSC[C@@H](C(=O)N2CCC[C@H]2C(=O)N[C@@H](CCCN=C(N)N)C(=O)NCC(N)=O)NC(=O)[C@H](CC(N)=O)NC1=O ?
ERK EGF block: 1%

What do the screens show for `COCC1=Cc2cc3c(cc2C(C(C(=O)OC)C(=O)OC)N1C(=O)OC)OCO3` (stereo not drawn)?
ERK EGF block: -5%

Results for CC(C)c1ccc(/C=C/C(=O)Nc2ccc(CN3CCOCC3)cc2)cc1 ?
ERK EGF block: 35µM*

Results for CC(C)[C@@H](CC(=O)N[C@@H]1CCCC[C@H]1C(=O)N[C@H](CC(=O)N[C@@H](CCC(=O)O)CC(=O)O)Cc1c[nH]c2ccccc12)NC(=O)C[C@H](CO)NC(=O)[C@@H]1CCCC[C@H]1N ?
ERK EGF block: -11%

What do the screens show for `CC(=O)O[C@H]1CC2(C)[C@@H](C[C@@H](O)[C@H]3[C@@]4(C)CC[C@@H](O)[C@@H](C)[C@@H]4CC[C@@]32C)C1=C(CCC=C(C)C)C(=O)O` (stereo partly drawn)?
ERK EGF block: 5%

How did Cc1cc(C)n(/N=C/c2cc([N+](=O)[O-])ccc2O)c(=O)c1 do in these assays?
ERK EGF block: -1%

How did COC1=C(Nc2ccccc2OC)C(=O)c2ccccc2C1=O do in these assays?
ERK EGF block: 14µM*

What do the screens show for `c1ccc2c(c1)CCN(c1ncnc3nc[nH]c13)C2`?
ERK EGF block: 8%

How did COc1ccc(-c2oc3ccc(C)cc3c(=O)c2O)cc1OC do in these assays?
ERK EGF block: 3%

What do the screens show for `CC[n+]1ccc(/C=C/c2ccc(N(C)C)cc2)c2ccccc21`?
ERK EGF block: 14µM*

Results for N#CCCN1CCCc2cc(N=Nc3ccc(C(F)(F)F)cc3)ccc21 ?
ERK EGF block: 22µM*

How did O=C(Nc1ccccc1)N1CCC2(CC1)CCN(C(=O)c1ccncc1)CC2 do in these assays?
ERK EGF block: 12%

What do the screens show for `COc1ccc2[nH]cc(CCNc3nc(-c4ccc(C(=O)N(C)C)cc4)nc4ccccc34)c2c1`?
ERK EGF block: 12%

What do the screens show for `COC(=O)[C@@]1(Cc2ccc(OC)cc2)[C@@H]2C(=CC(=O)[C@H]2CC(=O)C(=O)N2CCCC2)CN1C(=O)c1ccccc1`?
ERK EGF block: -5%

Results for CCOc1ccc(NC2=C(OC)C(=O)c3ccccc3C2=O)cc1 ?
ERK EGF block: 13µM*

What do the screens show for `C[C@@H](O)CCC[C@H](O)/C=C/[C@@H]1[C@@H](C/C=C\CCCC(=O)O)[C@@H](O)C[C@H]1O`?
ERK EGF block: -12%

How did C[C@H]1NC(=O)NC1=O do in these assays?
ERK EGF block: 0%[25.7 µM]

Results for CC1=C/C(=N\Nc2ccccc2[N+](=O)[O-])CC(C)(C)C1 ?
ERK EGF block: 13µM*

What do the screens show for `CCOc1ccc2[nH]c3c(N4CCc5ccccc5C4)ncnc3c2c1`?
ERK EGF block: 32µM*

Results for COc1ccc2c(c1)O[C@@H](c1cccc(C(F)(F)F)c1)[C@H](OC(=O)NCCOc1ccccc1)C2=O ?
ERK EGF block: 3%

Results for COCCn1c(=O)c(-c2cc(F)cc(F)c2)nc2cnc(Oc3cccc(Cl)c3)nc21 ?
ERK EGF block: -17%

Results for CCOC(=O)c1ccc(-n2c(C)nc3ccc(Br)cc3c2=O)cc1 ?
ERK EGF block: -13%[57.5 µM]

What do the screens show for `CCOc1ccc(C(=O)NC2=NCCS2)cc1`?
ERK EGF block: -2%

How did Cc1ccc(/C=N/NC(=O)c2ccccc2OCc2cccc(Br)c2)o1 do in these assays?
ERK EGF block: 22µM*

What do the screens show for `O=[N+]([O-])c1cccc(C(=S)N2CCN(c3ccccc3)CC2)c1`?
ERK EGF block: 6%

Results for Cc1nn(-c2ccccc2)c(Cl)c1/C=C1\C(=O)N(C)C(=S)N1C ?
ERK EGF block: -1%

How did Cc1cccc(N2CCN(C(=S)c3ccc([N+](=O)[O-])cc3)CC2)c1 do in these assays?
ERK EGF block: 18µM*

How did CC(C)(C)OC(=O)NCc1ccc(NC(=O)c2nc[nH]c2C(=O)N[C@@H](Cc2ccccc2)C(=O)OC(C)(C)C)cc1 do in these assays?
ERK EGF block: -29%[57.5 µM]

How did COC(=O)[C@@]1(Cc2ccccc2)[C@H]2c3cc(C(=O)N4CCCC4)n(CCc4ccccn4)c3C[C@H]2CN1C(=O)c1ccccc1 do in these assays?
ERK EGF block: -2%

Results for O=S(=O)(Nc1ccc(N2CCCCC2)cc1)c1ccccc1 ?
ERK EGF block: 3%

What do the screens show for `COc1ccc2ccccc2c1-c1c(OC)ccc2ccccc12`?
ERK EGF block: -1%

How did CC(C)(C)c1cc(NCc2ccccn2)n2ncc(-c3ccccc3)c2n1 do in these assays?
ERK EGF block: 19%[57.5 µM]

What do the screens show for `O=[N+]([O-])c1cc(C(F)(F)F)cc([N+](=O)[O-])c1NCCCN1CCOCC1`?
ERK EGF block: -1%

Results for CCCCC(=O)Nc1ccc2c(c1)nc(CCN1CCN(C)CC1)n2C ?
ERK EGF block: 3%[57.5 µM]

What do the screens show for `CC(C)C1/C(=N/O)CC(c2ccccc2)NC1c1ccccc1` (stereo not drawn)?
ERK EGF block: -11%[57.5 µM]

Results for CCCCC/C=C\C/C=C\C/C=C\C/C=C\CCCCCC(=O)NC(C)C(=O)O (stereo not drawn) ?
ERK EGF block: 2%

What do the screens show for `Cc1ccc(OCC(=O)NNC(=O)CSc2ncnc3sc(C)c(C)c23)cc1`?
ERK EGF block: -1%

Results for COC(=O)c1nnc(N[C@@H](Cc2c[nH]c3ccccc23)C(=O)OC)nc1C(=O)OC ?
ERK EGF block: -3%
